Here are results for eight compounds from ChEMBL document CHEMBL3988442, “University of Dundee, Small-Polar-MMV Screening Library” (2021).

Holding throughout (set-up): scale not given: direction of the effect not stated beside the values
In assay [1] the target is Protein translocase subunit SecA (Escherichia coli (strain K12)) (UniProt P10408). As to the kind of experiment: Assay to Identify E. coli SecA ATPase Inhibitors. The note with it: 30 µM. Format: functional.
Assay [2] has as its target T1, Ubiquitin-activating enzyme e1, putative (Leishmania donovani (strain BPK282A1)) (UniProt E9BSI1).
T1 sequence (whole entry): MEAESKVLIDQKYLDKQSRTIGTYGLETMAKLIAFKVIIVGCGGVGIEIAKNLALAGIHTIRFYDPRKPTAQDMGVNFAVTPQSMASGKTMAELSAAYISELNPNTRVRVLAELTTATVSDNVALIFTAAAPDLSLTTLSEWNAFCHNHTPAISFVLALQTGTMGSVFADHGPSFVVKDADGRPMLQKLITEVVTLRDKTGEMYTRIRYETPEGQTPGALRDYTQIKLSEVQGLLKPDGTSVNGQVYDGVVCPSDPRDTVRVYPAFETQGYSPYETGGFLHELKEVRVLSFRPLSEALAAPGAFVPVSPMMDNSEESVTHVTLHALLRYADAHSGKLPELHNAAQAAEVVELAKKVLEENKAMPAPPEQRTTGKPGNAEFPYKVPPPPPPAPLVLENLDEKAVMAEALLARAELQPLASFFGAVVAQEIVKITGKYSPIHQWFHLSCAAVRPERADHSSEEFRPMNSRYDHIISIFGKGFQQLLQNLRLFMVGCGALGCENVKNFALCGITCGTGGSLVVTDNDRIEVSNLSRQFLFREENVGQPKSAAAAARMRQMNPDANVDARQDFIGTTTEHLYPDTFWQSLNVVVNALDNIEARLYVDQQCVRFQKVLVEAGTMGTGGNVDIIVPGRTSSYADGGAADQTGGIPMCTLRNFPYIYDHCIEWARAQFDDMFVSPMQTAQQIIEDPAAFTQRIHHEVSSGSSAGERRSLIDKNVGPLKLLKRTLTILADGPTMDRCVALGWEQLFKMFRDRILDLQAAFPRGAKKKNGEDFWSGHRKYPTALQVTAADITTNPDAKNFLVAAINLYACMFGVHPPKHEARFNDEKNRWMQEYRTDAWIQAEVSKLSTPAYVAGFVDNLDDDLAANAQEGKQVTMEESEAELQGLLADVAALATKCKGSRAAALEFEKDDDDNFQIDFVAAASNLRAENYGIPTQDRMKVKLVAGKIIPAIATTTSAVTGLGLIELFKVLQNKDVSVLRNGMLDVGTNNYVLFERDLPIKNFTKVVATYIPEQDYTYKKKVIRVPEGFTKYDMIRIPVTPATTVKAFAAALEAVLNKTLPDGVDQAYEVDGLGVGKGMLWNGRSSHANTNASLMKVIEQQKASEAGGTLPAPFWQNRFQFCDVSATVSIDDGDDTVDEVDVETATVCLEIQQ
As to the kind of experiment: Leishmania donovani Ubiquitin Activating Enzyme (LdE1). Format: functional. The settings on record: 30 µM.

The target in assay [3] is AMP-activated protein kinase, AMPK (Homo sapiens) (UniProt P54646+O43741+P54619+Q9UGJ0+Q9Y478+Q13131+Q9UGI9). Nature of the assay: AMP-dependent Kinase enzyme assay. An in vitro enzyme assay that detects ADP turnover that is directly proportional to AMPK activity. This uses naive AMPK that is activated during the assay with MK-8722. It is filed as functional. The settings on record: 30 µM.

In assay [4] the target is Sialic acid-binding Ig-like lectin 9 (Homo sapiens) (UniProt Q9Y336). Nature of the assay: Hs-Siglec9 ALPHAscreen SOP 20170721. The settings on record: 10 µM. Background: Bead proximity is the source of the signal in Alpha formats.
Sequence of Sialic acid-binding Ig-like lectin 9 (Homo sapiens) (Q9Y336 whole entry): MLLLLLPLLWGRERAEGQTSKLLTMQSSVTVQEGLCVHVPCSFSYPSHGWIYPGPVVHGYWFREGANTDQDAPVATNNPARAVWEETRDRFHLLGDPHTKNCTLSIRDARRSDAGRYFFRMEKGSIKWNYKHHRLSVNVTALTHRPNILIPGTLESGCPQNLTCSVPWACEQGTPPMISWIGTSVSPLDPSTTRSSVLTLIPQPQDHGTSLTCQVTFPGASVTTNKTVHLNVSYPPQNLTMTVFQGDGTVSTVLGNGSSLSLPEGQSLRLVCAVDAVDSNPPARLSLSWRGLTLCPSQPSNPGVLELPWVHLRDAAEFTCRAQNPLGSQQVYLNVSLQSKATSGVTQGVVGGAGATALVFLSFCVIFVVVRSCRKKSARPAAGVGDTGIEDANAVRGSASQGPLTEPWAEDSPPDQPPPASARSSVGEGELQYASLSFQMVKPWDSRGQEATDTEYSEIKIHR
The subject of assay [5] is Trypanosoma cruzi. Nature of the assay: Trypanosoma cruzi phosphomannomutase and mannose-1-phosphate guanylyltransferase assay. Format: functional. The settings on record: 10 µM.
In assay [6] the target is T2, Arginase-2, mitochondrial (Homo sapiens) (UniProt P78540).
T2 sequence (whole entry): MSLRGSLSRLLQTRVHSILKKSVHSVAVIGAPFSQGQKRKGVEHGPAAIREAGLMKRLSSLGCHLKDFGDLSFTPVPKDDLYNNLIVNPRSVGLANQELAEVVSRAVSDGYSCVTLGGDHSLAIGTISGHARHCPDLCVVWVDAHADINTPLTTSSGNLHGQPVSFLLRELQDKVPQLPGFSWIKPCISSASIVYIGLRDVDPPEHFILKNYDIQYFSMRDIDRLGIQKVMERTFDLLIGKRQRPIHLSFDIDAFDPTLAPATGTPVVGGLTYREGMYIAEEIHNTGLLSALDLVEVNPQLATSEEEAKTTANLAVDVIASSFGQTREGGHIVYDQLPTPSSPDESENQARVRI
Nature of the assay: in vitro enzyme assay to detect the production of urea directly proportional to the activity of Arginase II. Note: in the data most compounds retested in dose-response had high values. It is filed as functional. The note with it: 33.3 µM.

For assay [7], the target named is T3, Proteasome subunit beta (Trypanosoma cruzi) (UniProt O96673).
T3 sequence (whole entry): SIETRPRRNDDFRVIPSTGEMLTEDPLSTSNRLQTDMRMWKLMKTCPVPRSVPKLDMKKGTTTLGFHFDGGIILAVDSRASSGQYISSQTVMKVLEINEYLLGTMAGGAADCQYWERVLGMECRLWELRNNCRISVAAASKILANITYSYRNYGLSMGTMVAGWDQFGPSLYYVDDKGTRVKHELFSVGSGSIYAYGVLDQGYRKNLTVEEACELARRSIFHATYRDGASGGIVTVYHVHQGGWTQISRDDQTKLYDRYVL
Nature of the assay: Trypanosoma cruzi proteasome chymotrypsin-like activity (TcProtChymo) assay. Note: in the data most compounds retested in dose-response had high values. Format: functional. The note with it: 9.37 µM.

The species named for assay [8] is Homo sapiens. As to the kind of experiment: To identify inhibition of the IFN signalling (Jak-Stat) pathway via expression of an eGFP reporter gene under the control of an IFN-stimulated response element (ISRE) containing MxA promoter. The note with it: 30 µM. It is filed as functional. On the technique in general: A reporter such as luciferase makes a cellular process visible.

Assay [9] addresses T4, Tyrosyl-tRNA synthetase, putative (Trypanosoma cruzi (strain CL Brener)) (UniProt Q4DSP6).
T4 sequence (whole entry): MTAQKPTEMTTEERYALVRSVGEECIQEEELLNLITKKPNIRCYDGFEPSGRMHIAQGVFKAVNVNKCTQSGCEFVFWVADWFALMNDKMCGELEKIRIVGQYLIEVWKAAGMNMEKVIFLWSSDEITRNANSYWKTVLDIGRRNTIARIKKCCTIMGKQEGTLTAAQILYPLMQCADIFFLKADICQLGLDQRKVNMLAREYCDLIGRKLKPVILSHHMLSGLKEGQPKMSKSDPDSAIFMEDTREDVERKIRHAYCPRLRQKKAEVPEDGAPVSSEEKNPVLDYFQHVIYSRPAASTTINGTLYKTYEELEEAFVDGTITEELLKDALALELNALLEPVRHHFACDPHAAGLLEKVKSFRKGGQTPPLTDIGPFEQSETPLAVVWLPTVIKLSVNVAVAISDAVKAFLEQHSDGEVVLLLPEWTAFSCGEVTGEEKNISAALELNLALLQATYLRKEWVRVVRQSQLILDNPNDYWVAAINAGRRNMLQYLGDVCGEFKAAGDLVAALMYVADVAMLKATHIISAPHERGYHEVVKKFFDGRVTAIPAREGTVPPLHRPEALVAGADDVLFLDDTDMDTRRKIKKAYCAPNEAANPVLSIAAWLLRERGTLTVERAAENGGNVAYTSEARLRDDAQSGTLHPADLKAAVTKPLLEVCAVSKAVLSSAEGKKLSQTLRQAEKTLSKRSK
Nature of the assay: Trypanosoma cruzi tyrosyl tRNA synthetase (TcYRS) _High Tyrosine SOP. Note: in the data most compounds retested in dose-response had high values. Format: functional. The note with it: 30 µM.

Assay [10] concerns the target T4, Tyrosyl-tRNA synthetase, putative (Trypanosoma cruzi (strain CL Brener)). As to the kind of experiment: Trypanosoma cruzi tyrosyl tRNA synthetase (TcYRS) SOP. Format: functional. The note with it: 30 µM.
Assay [11] concerns the target Chromo domain-containing protein 1 (Saccharomyces cerevisiae (strain ATCC 204508 / S288c) (Baker's yeast)) (UniProt P32657). Nature of the assay: ScCHD-1 Enzyme Inhibition Assay. Note: in the data most compounds retested in dose-response had high values. The settings on record: 30 µM. Format: functional.

For some of these results: Results with a measured potency or affinity are listed apart.

Sequence of Protein translocase subunit SecA (Escherichia coli (strain K12)) (P10408 whole entry): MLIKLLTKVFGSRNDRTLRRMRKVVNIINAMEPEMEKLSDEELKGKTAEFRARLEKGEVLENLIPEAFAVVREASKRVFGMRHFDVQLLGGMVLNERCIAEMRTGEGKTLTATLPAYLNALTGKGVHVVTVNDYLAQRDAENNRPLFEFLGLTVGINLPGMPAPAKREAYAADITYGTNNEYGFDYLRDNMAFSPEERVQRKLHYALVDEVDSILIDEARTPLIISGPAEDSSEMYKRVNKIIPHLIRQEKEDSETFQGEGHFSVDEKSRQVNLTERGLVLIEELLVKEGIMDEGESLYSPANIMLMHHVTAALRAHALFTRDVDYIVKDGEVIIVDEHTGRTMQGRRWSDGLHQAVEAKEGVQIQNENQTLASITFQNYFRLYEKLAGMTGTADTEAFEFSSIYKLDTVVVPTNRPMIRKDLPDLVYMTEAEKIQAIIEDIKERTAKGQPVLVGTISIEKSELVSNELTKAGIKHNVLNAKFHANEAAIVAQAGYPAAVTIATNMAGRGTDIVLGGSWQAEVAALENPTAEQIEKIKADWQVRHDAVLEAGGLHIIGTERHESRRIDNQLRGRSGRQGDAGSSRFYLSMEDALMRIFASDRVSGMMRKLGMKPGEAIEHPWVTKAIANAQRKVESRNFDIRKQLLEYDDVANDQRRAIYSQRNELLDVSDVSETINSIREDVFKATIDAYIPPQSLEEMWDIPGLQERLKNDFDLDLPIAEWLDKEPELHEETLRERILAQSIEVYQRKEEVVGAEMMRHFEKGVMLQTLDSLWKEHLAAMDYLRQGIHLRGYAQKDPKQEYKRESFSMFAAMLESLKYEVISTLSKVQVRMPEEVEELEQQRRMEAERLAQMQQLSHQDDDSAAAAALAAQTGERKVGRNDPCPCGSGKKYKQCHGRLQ
Sequence of Chromo domain-containing protein 1 (Saccharomyces cerevisiae (strain ATCC 204508 / S288c) (Baker's yeast)) (P32657 whole entry, the tested form may be a part): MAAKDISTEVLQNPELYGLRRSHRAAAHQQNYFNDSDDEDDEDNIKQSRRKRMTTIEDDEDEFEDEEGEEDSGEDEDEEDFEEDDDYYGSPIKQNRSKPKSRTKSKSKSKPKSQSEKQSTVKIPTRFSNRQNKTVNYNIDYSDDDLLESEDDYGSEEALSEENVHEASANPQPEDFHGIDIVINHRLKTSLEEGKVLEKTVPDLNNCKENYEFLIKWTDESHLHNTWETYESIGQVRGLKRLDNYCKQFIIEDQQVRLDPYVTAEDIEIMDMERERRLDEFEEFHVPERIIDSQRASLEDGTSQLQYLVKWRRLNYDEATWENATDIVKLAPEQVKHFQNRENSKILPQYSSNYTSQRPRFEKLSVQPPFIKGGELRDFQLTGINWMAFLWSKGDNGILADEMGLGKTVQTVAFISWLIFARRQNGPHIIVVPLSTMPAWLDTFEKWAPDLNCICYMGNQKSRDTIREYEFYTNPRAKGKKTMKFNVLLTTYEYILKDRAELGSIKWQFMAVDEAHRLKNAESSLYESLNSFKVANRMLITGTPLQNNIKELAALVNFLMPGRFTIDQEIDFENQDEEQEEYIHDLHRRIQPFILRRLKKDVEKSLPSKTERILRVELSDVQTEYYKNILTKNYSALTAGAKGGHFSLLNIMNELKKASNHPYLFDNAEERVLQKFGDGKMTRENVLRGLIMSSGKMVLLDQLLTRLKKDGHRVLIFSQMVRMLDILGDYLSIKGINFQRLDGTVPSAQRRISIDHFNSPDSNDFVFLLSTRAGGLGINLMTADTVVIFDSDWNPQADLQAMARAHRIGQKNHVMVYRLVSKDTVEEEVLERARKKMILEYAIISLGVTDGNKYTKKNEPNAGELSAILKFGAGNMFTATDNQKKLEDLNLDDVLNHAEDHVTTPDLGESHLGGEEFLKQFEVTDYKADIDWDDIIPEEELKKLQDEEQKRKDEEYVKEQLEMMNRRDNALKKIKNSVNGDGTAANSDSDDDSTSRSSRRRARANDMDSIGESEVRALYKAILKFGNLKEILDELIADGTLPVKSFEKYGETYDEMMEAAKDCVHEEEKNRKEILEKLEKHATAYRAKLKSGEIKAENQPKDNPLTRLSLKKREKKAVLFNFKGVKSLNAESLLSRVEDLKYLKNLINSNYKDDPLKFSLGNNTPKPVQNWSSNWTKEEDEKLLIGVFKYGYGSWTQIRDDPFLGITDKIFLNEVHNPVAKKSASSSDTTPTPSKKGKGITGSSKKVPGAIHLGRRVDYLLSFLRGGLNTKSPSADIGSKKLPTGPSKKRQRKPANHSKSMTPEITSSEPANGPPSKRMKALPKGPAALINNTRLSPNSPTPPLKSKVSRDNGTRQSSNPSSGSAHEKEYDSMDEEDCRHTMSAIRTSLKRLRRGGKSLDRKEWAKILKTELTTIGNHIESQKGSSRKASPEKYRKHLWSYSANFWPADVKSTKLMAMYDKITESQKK

Consider `c1cnn(CC2CN(CC3CCCC3)CCO2)c1` (stereo not drawn), for which the Percent Effect in [1] was -5.26%; in assay [2], 3.8%; in assay [3], -0.822%; in assay [4], 1.53%; in assay [5], 0.308%; in assay [6], 0.645%. The Percent Effect in [7] is 10.6%; in assay [8], -2.54%; in [9], 5.21%; in [10] it was -15.2%; in [11] it was -17.2%.

Take `O=C1NC2(CCN(C(=O)Cc3ccsc3)CC2)CC1c1ccncc1` (stereo not drawn): the Percent Effect in assay [1] was 2.65%; in [2] it was 10.4%; in assay [3] it was 2.31%; in assay [4], -7.01%; in assay [5], -7.99%; in assay [6], 16.1%. For the same compound, the Percent Effect in [7] was 11.1%; in assay [8], 5.79%; in assay [9], 6.35%; in assay [10] it was 14.1%; in assay [11], -9.26%.

With `COC(=O)c1cccc(NC(=O)CCn2nc(-c3cccs3)oc2=O)c1`, the Percent Effect was -5.54% in [1]; 10.8% in assay [2]; 11.1% in assay [3]; -7.27% in assay [4]; -5.11% in [5]; -4.25% in assay [6]. Further, the Percent Effect in assay [7] is 5.92%; in assay [8], 7.13%; in [9], 0%; in [10], 6.1%; in [11] it was -3.3%.

For `O=C(Cn1cc(C(=O)O)ccc1=O)Nc1ccc(F)cc1Cl`, the Percent Effect is -1.48% in [1]; 14.7% in [2]; 2.96% in assay [3]; 5.48% in assay [4]; 1.18% in assay [5]; -12.2% in [6]. The Percent Effect in assay [7] was 11.5%; in assay [8], -15%; in assay [9], 6.35%; in assay [10], 5.13%; in [11], -9.34%.

Consider `CC(Cc1ccco1)NC(=O)Nc1ccc(N2CCOCC2)nc1` (stereo not drawn), for which the Percent Effect is -3.25% in [1]; 15.8% in assay [2]; -15.8% in [3]; 11.3% in [4]; 1.5% in [5]; 0.383% in assay [6]. Besides, the Percent Effect in [7] is 11.2%; in [8], -9.28%; in assay [9] it was 3.43%; in assay [10] it was 19.5%; in assay [11], -11.4%.

Take `Cn1cc(CN2CC3(CCN(C(=O)c4cscn4)C3)C2)cn1`: the Percent Effect in assay [1] is -1.74%; in assay [2] it was 19.2%; in assay [3] it was -7.29%; in [4] it was 10.7%; in assay [5] it was 3.77%; in assay [6] it was -3.19%. For the same compound, the Percent Effect in assay [7] is 9.85%; in assay [8], 4.08%; in assay [9] it was 10.4%; in assay [10], 16.1%; in [11] it was -10.8%.

For `Cc1nc2ccnn2c(C)c1CCC(=O)N1CCN(C2CC2)CC1`, the Percent Effect was -4.83% in assay [1]; 18.4% in [2]; 9.42% in assay [3]; -13.6% in assay [4]; -7.38% in assay [5]; 0.719% in [6]. Further, the Percent Effect in assay [7] is 10.9%; in assay [8], 7.93%; in assay [9], 4.43%; in assay [10], 13.6%; in [11], -7.28%.

Take `CN1CCCCC1c1ncc2c(n1)CCN(Cc1ccccc1Cl)C2` (stereo not drawn): the Percent Effect in [1] was 1.96%; in assay [2] it was -13.3%; in [3] it was 4.6%; in [4], 2.83%; in assay [5], 3.74%; in assay [6], 2.56%. Moreover, the Percent Effect in assay [7] is 18.9%; in assay [8], -3.83%; in assay [9] it was 19.1%; in [10] it was 14.1%; in [11], 1.52%.
